{
  "source": "the supplement of paper PMC9844399",
  "note": "Counter-ions that a name gives are not always drawn.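 Also: Hoechst-stained nuclei counted by automated confocal imaging of four fields per well in 384-well plates, with the robust Z-score based on the per-plate DMSO median and robust SD.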",
  "data": [
    {"tested_on": "HeLa", "test": "nuclear count per well, robust Z-score vs DMSO; higher = more cells (less toxicity)", "settings": "10 µM; 6 h", "values": [
      {"smiles": "Brc1c(NC2=NCCN2)ccc2nccnc12", "note": "[Brimonidine]", "nuclear count per well": 0.626},
      {"smiles": "COCCOC(=O)C1=C(C)NC(C)=C(C(=O)OC(C)C)C1c1cccc([N+](=O)[O-])c1", "note": "(stereo not given) [Nimodipine]", "nuclear count per well": 0.889},
      {"smiles": "NC(=O)c1ncn([C@@H]2O[C@H](CO)[C@@H](O)[C@H]2O)n1", "note": "[Ribavirin]", "nuclear count per well": 0.132},
      {"smiles": "COC(=O)C1=C(C)NC(C)=C(C(=O)OCC(C)C)C1c1ccccc1[N+](=O)[O-]", "note": "(stereo not given) [Nisoldipine]", "nuclear count per well": 0.984},
      {"smiles": "CC(C[N+](C)(C)C)OC(N)=O", "note": "(stereo not given) [Bethanechol Chloride]", "nuclear count per well": 1.96},
      {"smiles": "COc1ccc(C[C@H](N)C(=O)N[C@H]2[C@@H](O)[C@H](n3cnc4c(N(C)C)ncnc43)O[C@@H]2CO)cc1", "note": "[Puromycin.2HCl]", "nuclear count per well": -7.39},
      {"smiles": "COc1ccc(CC2c3cc(OC)c(OC)cc3CC[N+]2(C)CCC(=O)OCCCCCOC(=O)CC[N+]2(C)CCc3cc(OC)c(OC)cc3C2Cc2ccc(OC)c(OC)c2)cc1OC", "note": "(stereo not given) [Atracurium Besylate]", "nuclear count per well": -0.75},
      {"smiles": "C#CCCCCCCCCCCCCCCCC(=O)O", "note": "[17-Octadecynoic acid]", "nuclear count per well": -0.139},
      {"smiles": "C/C(=C\\C(=O)OCCCCCCCCC(=O)O)C[C@@H]1OC[C@H](C[C@@H]2O[C@H]2[C@@H](C)[C@H](C)O)[C@@H](O)[C@H]1O", "note": "[Mupirocin]", "nuclear count per well": -1.07},
      {"smiles": "N[C@@H]1CONC1=O", "note": "[Cycloserine]", "nuclear count per well": 0.653},
      {"smiles": "Cc1cccc(Nc2ccccc2C(=O)O)c1C", "note": "[Mefenamic Acid]", "nuclear count per well": -0.0235},
      {"smiles": "CCCCCCCCCCCCCCCC(=O)C1=C(O)[C@@H](CO)OC1=O", "nuclear count per well": 0.247},
      {"smiles": "CCCCC1C(=O)N(c2ccccc2)N(c2ccccc2)C1=O", "note": "[Phenylbutazone]", "nuclear count per well": 0.422},
      {"smiles": "CCOC(=O)C1=C[C@@H](OC(CC)CC)[C@H](NC(C)=O)[C@@H](N)C1", "note": "[Oseltamivir Phosphate]", "nuclear count per well": -0.617},
      {"smiles": "Nc1nc(=O)n([C@@H]2CS[C@H](CO)O2)cc1F", "note": "[Emtricitabine]", "nuclear count per well": 0.584},
      {"smiles": "CC(C)[C@H](NC(=O)OCc1ccccc1)C(=O)N[C@H](C=O)Cc1ccccc1", "note": "[Calpain Inhibitor III]", "nuclear count per well": -0.0197},
      {"smiles": "COc1cc(CNC(=O)CCCCCCC(C)C)ccc1O", "note": "[Dihydrocapsaicin]", "nuclear count per well": 1.61},
      {"smiles": "CCCCCC(O)C=CC1C(O)CC(O)C1CC=CCCCC(=O)O", "note": "(stereo not drawn) [8-epi-Prostaglandin F2a]", "nuclear count per well": 0.282},
      {"smiles": "CCN(CC)CCNC(=O)c1c(C)[nH]c(/C=C2\\C(=O)Nc3ccc(F)cc32)c1C", "note": "[Sunitinib malate]", "nuclear count per well": -0.388},
      {"smiles": "CCCCC[C@H](O)/C=C/[C@@H]1[C@@H](C/C=C\\CCCC(=O)O)[C@H](O)C[C@H]1O", "note": "[9b,11a-Prostaglandin F2]", "nuclear count per well": 0.982},
      {"smiles": "Nc1ccc(O)c(C(=O)O)c1", "note": "[Mesalamine]", "nuclear count per well": 1.26},
      {"smiles": "CN1C2CCCC1CC(NC(=O)c1nn(C)c3ccccc13)C2", "note": "(stereo not given)", "nuclear count per well": -0.996},
      {"smiles": "CN(C)CCC[C@@]1(c2ccc(F)cc2)OCc2cc(C#N)ccc21", "note": "[Escitalopram]", "nuclear count per well": 0.345},
      {"smiles": "CN(C)[C@@H]1C(O)=C(C(N)=O)C(=O)[C@@]2(O)C(O)=C3C(=O)c4c(O)cccc4[C@@](C)(O)[C@H]3[C@H](O)[C@@H]12", "nuclear count per well": 0.162},
      {"smiles": "CC(COc1ccccc1)N(CCCl)Cc1ccccc1", "note": "(stereo not given)", "nuclear count per well": 0.58},
      {"smiles": "CCCC(CCC)C(=O)O", "note": "[Valproic Acid]", "nuclear count per well": -0.0612},
      {"smiles": "Cn1cc(C2=C(c3ccc(Cl)cc3Cl)C(=O)NC2=O)c2ccccc21", "nuclear count per well": -0.0311},
      {"smiles": "CC1=NN(c2ccccc2)C(=O)C1", "nuclear count per well": 0.294},
      {"smiles": "CC(C)n1nc(-c2cc3cc(O)ccc3[nH]2)c2c(N)ncnc21", "note": "[PP242 hydrate]", "nuclear count per well": -1.07},
      {"smiles": "O=C(O)c1cn(C2CC2)c2cc(N3CCNCC3)c(F)cc2c1=O", "note": "[Ciprofloxacin]", "nuclear count per well": -0.537},
      {"smiles": "Nc1nnc(-c2cccc(Cl)c2Cl)c(N)n1", "note": "[Lamotrigine]", "nuclear count per well": -0.337},
      {"smiles": "COc1cc([C@@H]2c3cc4c(cc3[C@@H](O[C@@H]3O[C@@H]5CO[C@@H](c6cccs6)O[C@H]5[C@H](O)[C@H]3O)[C@H]3COC(=O)[C@H]23)OCO4)cc(OC)c1O", "note": "[Teniposide]", "nuclear count per well": -2.83},
      {"smiles": "COC(=O)Nc1nc2cc(C(=O)c3ccc(F)cc3)ccc2[nH]1", "note": "[Flubendazol]", "nuclear count per well": -0.258},
      {"smiles": "CC[C@H]1OC(=O)[C@H](C)[C@@H](O[C@H]2C[C@@](C)(OC)[C@@H](O)[C@H](C)O2)[C@H](C)[C@@H](O[C@@H]2O[C@H](C)C[C@H](N(C)C)[C@H]2O)[C@](C)(O)C[C@@H](C)CN(C)[C@H](C)[C@@H](O)[C@]1(C)O", "note": "[Azithromycin]", "nuclear count per well": 0.193},
      {"smiles": "CC(=O)OCC(=O)[C@@]1(O)CC[C@H]2[C@@H]3CCC4=CC(=O)CC[C@]4(C)[C@@]3(F)[C@@H](O)C[C@@]21C", "note": "[Fludrocortisone Acetate]", "nuclear count per well": 1.2},
      {"smiles": "NCCS", "nuclear count per well": 1.19},
      {"smiles": "CN1C(CCl)Nc2cc(Cl)c(S(N)(=O)=O)cc2S1(=O)=O", "note": "(stereo not given) [Methyclothiazide]", "nuclear count per well": 0.529},
      {"smiles": "Cc1cc(C(=O)NNCc2ccccc2)no1", "note": "[Isocarboxazid]", "nuclear count per well": 0.132},
      {"smiles": "CC(=O)N(O)CCCCCNC(=O)CCC(=O)N(O)CCCCCNC(=O)CCC(=O)N(O)CCCCCN", "note": "[Deferoxamine Mesylate]", "nuclear count per well": 0.635},
      {"smiles": "C[C@H](CCC(=O)O)[C@H]1CC[C@H]2[C@@H]3[C@H](O)C[C@@H]4C[C@H](O)CC[C@]4(C)[C@H]3CC[C@]12C", "note": "[Chenodiol (Chenodeoxycholic Acid)]", "nuclear count per well": -0.225}
    ]}
  ]
}
